Laboratory results published in PubChem BioAssay (Tox21).
Records with an inconclusive call do not appear. Where a call stands in place of a potency, no number is given. The source made the active and inactive calls. Unless noted, calls follow the shape of the dose curve; as a rule, active = well fitted cell-killing curve with a large enough effect in the repeat runs; inconclusive = weak or mixed curves, or effect the other way; inactive = no such curve, though single readings can be large or run the other way.

Tested on: not listed separately
Experiment: qHTS assay to identify small molecule agonists of the estrogen receptor alpha (ER-alpha) signaling pathway in the presence of an antagonist - cell viability counter screen (AID 1259386);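 also: cells exposed to compounds for 22 h at 37 °C before the viability read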
Details: VM7Luc4E2 viability, CellTiter-Fluor fluorescence, 22 h; series mostly up to 92.4 µM
Method in brief: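 ICI-182,780 at 10.0nM final accompanies the compound titration (15 concentrations, 22hr, 37C) on VM7Luc4E2 cells. The CellTiter-Fluor fluorescence readout runs in the same wells as the luciferase assay.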
Also: nearly all actives have a fitted effect of over 30% in size.

Compound | Potency
CN1CCN(C2=Nc3cc(F)ccc3Cc3ccccc32)CC1 | inactive
NC(=O)Cc1cccc(C(=O)c2ccccc2)c1N | inactive
CCc1cc(Cl)c(OC)c(C(=O)NC[C@@H]2CCCN2CC)c1O | inactive
OCc1ccccc1O | inactive
CC1(O)CSC(C)(O)CS1 (stereo unspecified) | inactive
O=C(O)[C@@H](O)[C@H](O)[C@H](O)[C@@H](O)C(=O)O | inactive
CC(=O)OC(C)OC(C)=O | inactive
CCC/C=C/CO | inactive
C/C(=N\O)[C@@H](C)NCC(C)(C)CN[C@H](C)/C(C)=N/O | inactive
COc1cc2c(cc1N)oc1ccccc12 | inactive
O=C1CCCCCCCCCCC(=O)OCCO1 | inactive
CC(CNC1CCCCC1)OC(=O)c1ccccc1 (stereo unspecified) | inactive
Cc1onc(-c2ccccc2)c1C(=O)Cl | inactive
C=CCCC=C | inactive
CCOC(=O)NCCC[Si](OCC)(OCC)OCC | inactive
OCc1c2ccccc2cc2ccccc12 | inactive
O=C(C(Cl)Cl)N1CCOC12CCCCC2 | inactive
Cn1cnc2c(F)c(Nc3ccc(Br)cc3Cl)c(C(=O)NOCCO)cc21 | inactive
CCc1nnc(NS(=O)(=O)c2ccc(N)cc2)s1 | inactive

Compound | Potency
CN1CCN(c2c(F)cc3c(=O)c(C(=O)O)cn(CCF)c3c2F)CC1 | inactive
NCCCN1CCN(CCCN)CC1 | inactive
COC(=O)c1ccc(OC)cc1 | inactive
NC(=O)NS(=O)(=O)c1ccc(Cl)cc1 | inactive
CCOC(=O)c1cc(=O)c2c(OCC(COc3cccc4oc(C(=O)OCC)cc(=O)c34)OC(=O)[C@@H](N)CCCCN)cccc2o1 | inactive
CCN(CCCc1ccccc1)CCCc1ccccc1 | inactive
CC(C)=CCC[C@](C)(O)[C@@H]1CC=C(C)CC1 | inactive
O=CCCc1ccccc1 | inactive
C=C(C)C(=O)OCCOP(=O)(O)O | inactive
C[C@]12C(=O)OC(=O)[C@H]1[C@H]1C=C[C@@H]2C1 | inactive
Cc1ccc([N+](=O)[O-])c(N)c1 | inactive
CC(C)NC[C@@H](O)COc1cccc2ccccc12 | inactive
O=C(O[C@@H](C(=O)O)[C@@H](OC(=O)c1ccccc1)C(=O)O)c1ccccc1 | inactive
CCOC(=O)C1CC(=O)C(=C(O)C2CC2)C(=O)C1 (stereo unspecified) | inactive
FC(F)(F)C(Cl)(Cl)Cl | inactive
COc1ccc(S(=O)(=O)Nc2nnc(CC(C)C)s2)cc1 | inactive
Cc1ccc([N+](=O)[O-])cc1Cl | inactive
CCCCc1ccc2nc(NC(=O)OC)[nH]c2c1 | inactive
Cc1cc(NS(=O)(=O)c2ccc(N)cc2)nc(C)n1 | inactive

Molecular target: Progesterone receptor (Homo sapiens) (UniProt P06401)
Sequence (P06401 whole entry, looked up): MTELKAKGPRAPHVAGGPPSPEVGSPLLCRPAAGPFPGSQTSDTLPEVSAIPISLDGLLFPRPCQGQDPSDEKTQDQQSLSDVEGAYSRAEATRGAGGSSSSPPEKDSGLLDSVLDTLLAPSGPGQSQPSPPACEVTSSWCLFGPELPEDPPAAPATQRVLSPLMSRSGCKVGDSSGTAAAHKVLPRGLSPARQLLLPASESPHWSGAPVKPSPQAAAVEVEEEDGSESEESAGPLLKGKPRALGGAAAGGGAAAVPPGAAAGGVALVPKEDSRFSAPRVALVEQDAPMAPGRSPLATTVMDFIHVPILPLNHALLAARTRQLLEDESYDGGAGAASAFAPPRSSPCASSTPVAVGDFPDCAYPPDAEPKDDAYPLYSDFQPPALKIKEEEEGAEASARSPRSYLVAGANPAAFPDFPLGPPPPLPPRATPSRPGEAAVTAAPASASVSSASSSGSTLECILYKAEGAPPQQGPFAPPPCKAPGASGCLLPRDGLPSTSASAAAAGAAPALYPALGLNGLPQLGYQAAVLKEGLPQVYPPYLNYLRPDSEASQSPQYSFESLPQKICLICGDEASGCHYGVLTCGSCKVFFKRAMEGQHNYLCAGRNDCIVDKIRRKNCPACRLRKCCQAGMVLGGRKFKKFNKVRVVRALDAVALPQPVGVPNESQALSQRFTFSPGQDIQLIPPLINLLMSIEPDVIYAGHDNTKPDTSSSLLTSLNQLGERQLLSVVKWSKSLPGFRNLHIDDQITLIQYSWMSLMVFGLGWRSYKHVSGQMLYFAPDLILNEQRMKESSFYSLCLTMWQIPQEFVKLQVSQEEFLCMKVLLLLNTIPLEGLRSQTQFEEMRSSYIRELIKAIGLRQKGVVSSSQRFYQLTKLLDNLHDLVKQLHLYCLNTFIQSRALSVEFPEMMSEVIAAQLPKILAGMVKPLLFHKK
Experiment: qHTS assay to identify small molecule agonists of the progesterone receptor (PR) signaling pathway (AID 1346784; calls by dose curve; also: potency is read from the fitted curve at half-maximal effect)
Details: PR-UAS-bla HEK293T, beta-lactamase FRET ratio, 16 h; series mostly up to 92.4 µM
Method in brief: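 Beta-lactamase reporter read-out: after 16 hr compound treatment at 37C and a further 2 hr at room temperature with LiveBLAzer B/G FRET substrate, fluorescence was measured in PR-UAS-bla HEK 293T cells grown in 2% charcoal-stripped serum.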

Compound | Potency
CN1CCN(C2=Nc3cc(F)ccc3Cc3ccccc32)CC1 | inactive
NC(=O)Cc1cccc(C(=O)c2ccccc2)c1N | inactive
CCc1cc(Cl)c(OC)c(C(=O)NC[C@@H]2CCCN2CC)c1O | inactive
OCc1ccccc1O | inactive
CC1(O)CSC(C)(O)CS1 (stereo unspecified) | inactive
O=C(O)[C@@H](O)[C@H](O)[C@H](O)[C@@H](O)C(=O)O | inactive
CC(=O)OC(C)OC(C)=O | 50 µM (active)
CCC/C=C/CO | inactive
C/C(=N\O)[C@@H](C)NCC(C)(C)CN[C@H](C)/C(C)=N/O | inactive
COc1cc2c(cc1N)oc1ccccc12 | inactive
O=C1CCCCCCCCCCC(=O)OCCO1 | inactive
CC(CNC1CCCCC1)OC(=O)c1ccccc1 (stereo unspecified) | inactive
Cc1onc(-c2ccccc2)c1C(=O)Cl | inactive
C=CCCC=C | 19.9 µM (active)
CCOC(=O)NCCC[Si](OCC)(OCC)OCC | inactive
OCc1c2ccccc2cc2ccccc12 | inactive
O=C(C(Cl)Cl)N1CCOC12CCCCC2 | inactive
Cn1cnc2c(F)c(Nc3ccc(Br)cc3Cl)c(C(=O)NOCCO)cc21 | inactive
CCc1nnc(NS(=O)(=O)c2ccc(N)cc2)s1 | inactive

Compound | Potency
CN1CCN(c2c(F)cc3c(=O)c(C(=O)O)cn(CCF)c3c2F)CC1 | inactive
NCCCN1CCN(CCCN)CC1 | inactive
COC(=O)c1ccc(OC)cc1 | inactive
NC(=O)NS(=O)(=O)c1ccc(Cl)cc1 | inactive
CCOC(=O)c1cc(=O)c2c(OCC(COc3cccc4oc(C(=O)OCC)cc(=O)c34)OC(=O)[C@@H](N)CCCCN)cccc2o1 | inactive
CCN(CCCc1ccccc1)CCCc1ccccc1 | inactive
CC(C)=CCC[C@](C)(O)[C@@H]1CC=C(C)CC1 | inactive
O=CCCc1ccccc1 | inactive
C=C(C)C(=O)OCCOP(=O)(O)O | inactive
C[C@]12C(=O)OC(=O)[C@H]1[C@H]1C=C[C@@H]2C1 | inactive
Cc1ccc([N+](=O)[O-])c(N)c1 | inactive
CC(C)NC[C@@H](O)COc1cccc2ccccc12 | inactive
O=C(O[C@@H](C(=O)O)[C@@H](OC(=O)c1ccccc1)C(=O)O)c1ccccc1 | inactive
CCOC(=O)C1CC(=O)C(=C(O)C2CC2)C(=O)C1 (stereo unspecified) | inactive
FC(F)(F)C(Cl)(Cl)Cl | inactive
COc1ccc(S(=O)(=O)Nc2nnc(CC(C)C)s2)cc1 | inactive
Cc1ccc([N+](=O)[O-])cc1Cl | inactive
CCCCc1ccc2nc(NC(=O)OC)[nH]c2c1 | inactive
Cc1cc(NS(=O)(=O)c2ccc(N)cc2)nc(C)n1 | inactive
